Data taken from PubChem BioAssay (NCI).
This is part of a sample that, as a whole, favours compounds with a hit. Of some 79,000 tested, about 15% had one in any assay. Active and inactive are the calls of the source. Cut-off read from the data, not from the text of the source: active = growth inhibition above about 70%; inactive = the rest.

Legend:
[1] = NCI Yeast Anticancer Drug Screen. Data for the rad50 strain (AID 155);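 note: 0% = growth of vehicle-only cultures of the same strain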; settings: S. cerevisiae rad50 strain growth inhibition; at 50.0 µM; active compounds read high
Outline: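 Readout: growth inhibition relative to vehicle-treated cultures. Compound exposure was carried out in a genetically defined yeast strain deficient in DNA damage repair.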

[2] = NCI Yeast Anticancer Drug Screen. Data for the mec2-1 strain (AID 157); settings: S. cerevisiae mec2-1 strain, at 50.0 µM, active compounds read high
Outline: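 Readout is yeast growth inhibition, normalised to vehicle-treated controls, in the mec2-1 strain exposed to compound.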

[3] = NCI Yeast Anticancer Drug Screen. Data for the sgs1 mgt1 strain (AID 161);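 note: 0% = growth of cultures given vehicle only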; settings: S. cerevisiae sgs1 mgt1 strain, at 50.0 µM, active compounds read high
Outline: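 Yeast cells carrying a defined DNA-repair defect were exposed to test compounds. Growth inhibition was measured relative to vehicle-treated controls.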

[4] = NCI Yeast Anticancer Drug Screen. Data for the cln2 rad14 strain (AID 165);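 note: 0% = growth equal to vehicle treated cultures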; settings: S. cerevisiae cln2 rad14 strain, at 50.0 µM, active compounds read high
Outline: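 Relative to vehicle controls, growth inhibition of compound-treated cln2 rad14 yeast was recorded.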

[5] = NCI Yeast Anticancer Drug Screen. Data for the bub3 strain (AID 167); settings: S. cerevisiae bub3 mutant strain, at 50.0 µM, active compounds read high
Outline: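 Readout: yeast growth inhibition, expressed relative to vehicle-only wells. The test organism is a mutant strain from a panel with lesions in DNA repair or checkpoint genes.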

[6] = NCI Yeast Anticancer Drug Screen. Data for the mlh1 rad18 strain (AID 175); settings: S. cerevisiae mlh1 rad18 strain growth inhibition; at 50.0 µM; active compounds read high
Outline: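 Test agents were incubated with a yeast strain of defined genotype (DNA damage repair defect). Inhibition of growth was derived by comparison with vehicle-exposed cultures.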

Measured: growth inhibition

CN/N=C(/c1nc2ccc([N+](=O)[O-])cc2[nH]c1=O)C(O)c1ccc(C(O)/C(=N\NC)c2nc3ccc([N+](=O)[O-])cc3[nH]c2=O)cc1 (stereo not given)
inactive: [1] 31.2% | [2] -5.55% | [3] 0.6% | [4] -26.2% | [5] -3.85% | [6] 19.4%

O=C1C=C(Nc2ccc(Br)cc2)c2ccccc2C1=O
inactive: [1] 36.3% | [2] -1.95% | [3] 11.6% | [4] 7.75% | [5] -1.45% | [6] -2.05%

C=CCC1(CO)CCCCC1O (stereo not given)
inactive: [1] 1.6% | [2] 1.5% | [3] 16.4% | [4] -73.4% | [5] 10.3% | [6] 3.2%

CCN(CC)CCOC(=O)c1ccc(NC(=O)Nc2ccc(Br)cc2)cc1
inactive: [1] 4.6% | [2] -4.95% | [3] 30.1% | [4] 0.25% | [5] 8.05% | [6] 11.2%

CC12CCC(=O)[C@@]1(C)CCCC2O (stereo not given in full)
inactive: [1] -34.2% | [2] -34.4% | [3] -12.8% | [4] -34.6% | [5] -26.8% | [6] -32.2%

CCOC(=O)NC(=O)c1cn(CCCCCCCCCCC(=O)NCCCN2CCN(CCCNC(=O)CCCCCCCCCCn3cc(C(=O)NC(=O)OCC)c(=O)[nH]c3=O)CC2)c(=O)[nH]c1=O
inactive: [1] -19.2% | [2] 12.9% | [3] -23.8% | [4] -27.4% | [5] 2.25% | [6] -17.6%

CC(=O)N1CC(C)CC2OC3(CCC4C5CCC6CC(=O)CCC6(C)C5C(=O)C4C3C)C(C)C21 (stereo not given)
inactive: [1] -0.65% | [2] -13.1% | [3] -9.15% | [4] -0.75% | [5] -5.9% | [6] -3.75%

Cc1nc2c(=O)[nH]c3ccccc3c2o1
inactive: [1] -3.25% | [2] 7% | [3] 3.1% | [4] -7% | [5] -10.3% | [6] -32.4%

COc1ccc(C(CN)c2ccc(N)cc2)cc1 (stereo not given)
inactive: [1] 8.8% | [2] 10.7% | [3] 1.6% | [4] 2.9% | [5] -13.4% | [6] -5.05%

CC12O[C@H](c3ccccc3)[C@H](c3ccccc3)N1C(=O)C1(C(=O)OCc3ccccc3)CC12 (stereo not given in full)
inactive: [1] 11.3% | [2] -7.35% | [3] 6.4% | [4] 2.15% | [5] -7.05% | [6] -3.45%

O=C1/C(=C/c2ccccc2)CCc2ccc([N+](=O)[O-])cc21
inactive: [1] -2.9% | [2] -1.85% | [3] 8.25% | [4] 4.1% | [5] 0.95% | [6] -26.4%

O=C1C2CSCN2C(=O)C2CSCN12 (stereo not given)
inactive: [1] 5% | [2] 4.45% | [3] 5.7% | [4] 12.1% | [5] 8.8% | [6] 4.5%

CCOC(CN(C)C(=S)Nc1cccc2ccccc12)OCC
inactive: [1] -27.1% | [2] -30.1% | [3] -2.2% | [4] -6.45% | [5] -6.9% | [6] -13.2%

CCOC(=O)CC1(O)C(=O)N(Cc2ccccc2)c2ccccc21 (stereo not given)
inactive: [1] 15.6% | [2] -0.15% | [3] 7.55% | [4] 0.4% | [5] 19.8% | [6] -15.1%

OCCN(CCO)c1cc(/C=C/c2c3ccccc3cc3ccccc23)nc2ccccc12
active: [1] 94.2% | [2] 95.9% | [3] 96.1% | [4] 94.8% | [5] 96.5% | [6] 95.7%

N#Cc1c(O)c(-c2ccccc2)c(=O)n2c1[nH]c1ccccc12
inactive: [1] -11.7% | [2] -9.9% | [3] -13.6% | [4] 14.9% | [5] 2.6% | [6] -12.3%

COC(=O)C1(CCSc2ccccc2)CCCC1=O (stereo not given)
inactive: [1] 29.3% | [2] -33% | [3] 14.8% | [4] 5.05% | [5] 27% | [6] 6.65%

O=C1NC2(O)C(=O)c3ccccc3C2(O)N1 (stereo not given)
inactive: [1] -8.65% | [2] -10.2% | [3] -27.9% | [4] 5.8% | [5] -17.3% | [6] 0.55%

O=C(CC1Sc2ccccc2NC1=O)NNc1c(Cl)cc(Cl)cc1Cl (stereo not given)
inactive: [1] 6.45% | [2] 0.9% | [3] 4% | [4] 17.3% | [5] 0.55% | [6] 33%

S=C1SCCCN1c1ccccc1
inactive: [1] -6.35% | [2] -4.05% | [3] -4.9% | [4] -14.5% | [5] -9.6% | [6] -20%

CC1(C)C=C(N2CCCCC2)C(=O)c2ccccc21
inactive: [1] -9.6% | [2] -2.25% | [3] -12.2% | [4] -16.4% | [5] -9.1% | [6] 5.15%

COc1cc(O)c(C(C)c2ccccc2)cc1N=O (stereo not given)
inactive: [1] -9.45% | [2] -11.6% | [3] -4.4% | [4] 4.15% | [5] 11.8% | [6] -6.15%

O=C(NNC(=O)c1ccc2ccccc2n1)c1ccc2ccccc2n1
inactive: [1] 5.2% | [2] 2.45% | [3] 12.3% | [4] 9.8% | [5] 0.2% | [6] 16.6%

O=c1[nH]c2cccnc2c(=O)n1O
inactive: [1] -6.5% | [2] -8.7% | [3] -7.35% | [4] -39.8% | [5] 12.2% | [6] -5.5%

CCN(CC)CCNC(=O)c1ccc(C)c(OCc2ccccc2)c1[N+](=O)[O-]
inactive: [1] -9.4% | [2] -9.25% | [3] 26.6% | [4] -26.8% | [5] 34.8% | [6] -19.6%

O=C(N/C=C(/c1ccccc1)S(=O)Cc1ccccc1)Nc1ccccc1Cl (stereo not given)
inactive: [1] -8.45% | [2] -27.6% | [3] 0.85% | [4] -15.2% | [5] -9.7% | [6] -24.9%

CCCCCCCCCCCCSC1=CC(=O)C(SCCCCCCCCCCCC)=CC1=O
inactive: [1] -15.8% | [2] -6.55% | [3] -5.6% | [4] -13.2% | [5] -4.5% | [6] -34.1%

COc1ccc(C(=O)c2cc3c(ccc4ccccc43)oc2=O)cc1
inactive: [1] -3.7% | [2] 0.6% | [3] 7.2% | [4] 2.85% | [5] 23.9% | [6] -7.45%

O=C(CCl)Oc1cccc2cccnc12
inactive: [1] -8.75% | [2] 9% | [3] -1.35% | [4] -12.2% | [5] -2.45% | [6] -2.75%

CCc1ccc(S(N)(=O)=O)cc1
inactive: [1] 11.1% | [2] -4.1% | [3] -16.3% | [4] -24.6% | [5] -7% | [6] -168%

Cc1c(C)c(C)c(S(=O)(=O)NCCCNS(=O)(=O)c2c(C)c(C)c(C)c(C)c2C)c(C)c1C
inactive: [1] 3.85% | [2] -28.7% | [3] -7.2% | [4] 7.7% | [5] -4.95% | [6] -1.1%

COC1=CC(=O)/C(=C(O)/C=C/c2ccccc2)C(=O)C1(C)C
inactive: [1] 3.2% | [2] -1.65% | [3] 16.9% | [4] -2.5% | [5] 14.6% | [6] 29.4%

O=C1c2ccccc2SC[C@@H]2CCCN12
inactive: [1] 22.9% | [2] -7.75% | [3] -3.6% | [4] 9.35% | [5] 3.35% | [6] 2.35%

FC(F)(F)c1cc(Nc2nc(-c3ccccc3)nc3c2C(=NCc2ccco2)OC3=NCc2ccco2)ccc1Cl
inactive: [1] 5% | [2] 14.6% | [3] 2.9% | [4] -6.35% | [5] -4.7% | [6] 9.75%

COc1cc(O)c(C(=O)CC(C)=O)c(OC)c1
inactive: [1] -14.9% | [2] -14.8% | [3] -3.7% | [4] -0.9% | [5] 10.9% | [6] -11.7%

CC(C)(C)c1cc(-c2cc(C(C)(C)C)[nH]n2)n[nH]1
inactive: [1] 12.8% | [2] 4% | [3] 12.7% | [4] 9.05% | [5] 14.2% | [6] 10.3%

O=C(N/N=C\c1cccnc1)Nc1ccc(N=Nc2ccccc2)cc1
inactive: [1] 12% | [2] 12.5% | [3] -1.9% | [4] -9.2% | [5] 11.9% | [6] 23.1%

CCCCC(C(=O)OCC)[N+](=O)[O-] (stereo not given)
inactive: [1] -24.2% | [2] -25.2% | [3] 2.5% | [4] 5.5% | [5] 2.35% | [6] 16.4%

O=NN(C(=O)NCCCl)c1[nH]c(=O)ncc1Br
inactive: [1] -8.6% | [2] -13.7% | [3] -16% | [4] -25.4% | [5] -7.95% | [6] -6.7%

CC(C)N1C(=O)c2cccc3c(Br)ccc(c23)C1=O
active: [1] 97.8% | [2] 99.3% | [3] 97.2% | [4] 98.4% | [5] 99.2% | [6] 98.5%
